Three molecules from PubChem BioAssay (EPA / NIEHS) can be followed below.

The source made the active and inactive calls. How the source made its calls: active means hit-call score of the fitted dose curve at least 0.9, where 1 is the maximum; inactive means score below 0.9.

Read-out in assay [1]: Interleukin-1 alpha (IL1a), IL1A (gene 3552)
Put plainly: BSK_KF3CT_IL1a: BioMAP Diversity Plus: KF3CT Assay for Interleukin-1 alpha (IL1a) Biomarker Activity (AID 2283070). As to conditions: primary human keratinocytes with fibroblasts; actives raise or lower the signal. The procedure, abridged: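 Readout is IL-1a level by ELISA, compared bidirectionally with DMSO as baseline. Cells: human keratinocytes co-cultured with foreskin fibroblasts, harvested 24 h post-dose.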

Read-out in assay [2]: TIMP metallopeptidase inhibitor 2 (TIMP2), TIMP2 (gene 7077)
The assay is described as follows: BSK_KF3CT_TIMP2: BioMAP Diversity Plus: KF3CT Assay for TIMP metallopeptidase inhibitor 2 (TIMP2) Biomarker Activity (AID 2283071). As to conditions: primary human keratinocytes with fibroblasts; actives raise or lower the signal. Put shortly: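 Measurements come from ELISA detection of TIMP-2 at 24 hours in a dosed human keratinocyte and foreskin fibroblast co-culture. DMSO serves as negative control and baseline.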

Read-out in assay [3]: Transforming growth factor beta 1 (TGFb1), TGFB1 (gene 7040)
Put plainly: BSK_KF3CT_TGFb1: BioMAP Diversity Plus: KF3CT Assay for Transforming growth factor beta 1 (TGFb1) Biomarker Activity (AID 2283072). As to conditions: primary human keratinocytes with fibroblasts; actives raise or lower the signal. Put shortly: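 TGF-b1 ELISA on a 24 h dosed co-culture of human keratinocytes and foreskin fibroblasts; cytotoxicity tracked in parallel cultures by SRB staining.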

Read-out in assay [4]: C-C motif chemokine 2 (Homo sapiens) (UniProt P13500)
Put plainly: BSK_KF3CT_MCP1: BioMAP Diversity Plus: KF3CT Assay for Monocyte Chemoattractant Protein 1 (MCP1/CCL2) Biomarker Activity (AID 2283073). As to conditions: primary human keratinocytes with fibroblasts; actives raise or lower the signal. The procedure, abridged:
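Keratinocytes and foreskin fibroblasts were co-cultured, dosed with chemical, and sampled 24 h later. MCP-1 was quantified by ELISA, and the endpoint was analyzed with bidirectional fitting using DMSO as negative control.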

Read-out in assay [5]: Matrix Metallopeptidase 9 (MMP9), MMP9 (gene 4318)
Put plainly: BSK_KF3CT_MMP9: BioMAP Diversity Plus: KF3CT Assay for Matrix Metallopeptidase 9 (MMP9) Biomarker Activity (AID 2283074). As to conditions: primary human keratinocytes with fibroblasts; actives raise or lower the signal. The procedure, abridged: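 Values come from bidirectional fitting relative to DMSO of MMP-9 levels, which were measured by ELISA. Measurements were taken 24 h after chemical dosing of a keratinocyte and foreskin fibroblast co-culture.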

Read-out in assay [6]: urokinase plasminogen activator (uPA), PLAU (gene 5328)
Put plainly: BSK_KF3CT_uPA: BioMAP Diversity Plus: KF3CT Assay for urokinase plasminogen activator (uPA) Biomarker Activity (AID 2283075). As to conditions: primary human keratinocytes with fibroblasts; actives raise or lower the signal. Put shortly:
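Values derive from bidirectional fitting against DMSO controls. Keratinocyte/foreskin fibroblast co-cultures received chemical; 24 h later uPA was detected by ELISA, with SRB total-protein staining in parallel wells for overt cytotoxicity.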

Read-out in assay [7]: CD40, CD40 (gene 958)
The assay is described as follows: BSK_LPS_CD40: BioMAP Diversity Plus: LPS Assay for CD40 Biomarker Activity (AID 2283076). As to conditions: primary human HUVEC with PBMC; actives raise or lower the signal. The procedure, abridged:
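CD40 signal, measured by ELISA, is fitted in both directions relative to DMSO vehicle. The system is an LPS-driven human vascular primary co-culture of endothelial cells and PBMC, sampled 24 h after compound addition.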

Read-out in assay [8]: Interleukin-8 (IL8), CXCL8 (gene 3576)
The assay is described as follows: BSK_LPS_IL8: BioMAP Diversity Plus: LPS Assay for Interleukin-8 (IL8) Biomarker Activity (AID 2283078). As to conditions: primary human HUVEC with PBMC; actives raise or lower the signal. The procedure, abridged: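 Endothelial cells and PBMC from human donors are co-cultured, treated with chemicals and LPS, then assayed for IL-8 by ELISA after 24 h. Parallel SRB staining (0.1% SRB after 10% TCA fixation, 560 nm) flags cytotoxicity.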

The nature of assay [9]: BSK_LPS_SRB: Viability Assessment in the BioMAP Diversity Plus: LPS Assay (AID 2283079).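 Further: total protein by sulforhodamine B absorbance as a cytotoxicity measure; measured one day after compound addition; fitted in both directions against DMSO so loss or gain of signal counts.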 As to conditions: primary human HUVEC with PBMC. Put shortly:
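Overt cytotoxicity was gauged by sulforhodamine B total-protein staining in a primary human vascular endothelial and mononuclear cell co-culture 24 h post-dosing. Activity was fitted in both directions relative to DMSO.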

Read-out in assay [10]: Interleukin-1 alpha (IL1a), IL1A (gene 3552)
Put plainly: BSK_LPS_IL1a: BioMAP Diversity Plus: LPS Assay for Interleukin-1 alpha (IL1a) Biomarker Activity (AID 2283080). As to conditions: primary human HUVEC with PBMC; actives raise or lower the signal. The procedure, abridged: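 Measured: IL-1 alpha via ELISA at 24 h in LPS-activated human umbilical vein endothelium–PBMC co-culture. Baseline: DMSO, bidirectional fitting.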

Read-out in assay [11]: Monocyte Chemoattractant Protein-1 (MCP1), CCL2 (gene 6347)
Put plainly: BSK_LPS_MCP1: BioMAP Diversity Plus: LPS Assay for Monocyte Chemoattractant Protein-1 (MCP1) Biomarker Activity (AID 2283081). As to conditions: primary human HUVEC with PBMC; actives raise or lower the signal. The procedure, abridged:
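LPS-stimulated HUVEC/PBMC co-culture; chemical, 24 h; MCP-1 by ELISA; bidirectional fit vs DMSO; cytotoxicity via SRB (0.1% stain, 10% TCA fix, 560 nm) in parallel wells.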

A short description of assay [12]: BSK_LPS_PGE2: BioMAP Diversity Plus: LPS Assay for Prostaglandin E2 (PGE2) Biomarker Activity (AID 2283082). As to conditions: primary human HUVEC with PBMC; actives raise or lower the signal. Put shortly: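 Primary human endothelial cells and blood mononuclear cells, co-cultured with LPS, receive test chemical; PGE2 ELISA follows at 24 h, with SRB-stained parallel cultures flagging cytotoxicity.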

Read-out in assay [13]: Macrophage colony-stimulating factor (MCSF), CSF1 (gene 1435)
The assay is described as follows: BSK_LPS_MCSF: BioMAP Diversity Plus: LPS Assay for Macrophage colony-stimulating factor (MCSF) Biomarker Activity (AID 2283083). As to conditions: primary human HUVEC with PBMC; actives raise or lower the signal. Put shortly:
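Compound is added to a human vascular primary co-culture of umbilical vein endothelium and blood mononuclear cells. After 24 h, M-CSF is quantified by ELISA. Signal changes are fitted in both directions against DMSO.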

Read-out in assay [14]: Tissue Factor, F3 (gene 2152)
Put plainly: BSK_LPS_TissueFactor: BioMAP Diversity Plus: LPS Assay for Tissue Factor Biomarker Activity (AID 2283084). As to conditions: primary human HUVEC with PBMC; actives raise or lower the signal. The procedure, abridged: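 In this co-culture system of umbilical vein endothelium with PBMC, stimulated with LPS, cell-surface CD142 is detected by ELISA at 24 h. Endpoint values derive from bidirectional fitting, DMSO serving as baseline.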

Read-out in assay [15]: Tumor necrosis factor (Homo sapiens) (UniProt P01375)
The assay is described as follows: BSK_LPS_TNFa: BioMAP Diversity Plus: LPS Assay for Tumour Necrosis Factor alpha (TNFa) Biomarker Activity (AID 2283085). As to conditions: primary human HUVEC with PBMC; actives raise or lower the signal. The procedure, abridged:
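ELISA-based TNFa endpoint in a human endothelial–PBMC co-culture sampled 24 h post-exposure. Curves were fitted in both directions using DMSO as baseline of activity.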

Read-out in assay [16]: Vascular cell adhesion molecule 1 (VCAM1), VCAM1 (gene 7412)
Put plainly: BSK_LPS_VCAM1: BioMAP Diversity Plus: LPS Assay for Vascular cell adhesion molecule 1 (VCAM1) Biomarker Activity (AID 2283086). As to conditions: primary human HUVEC with PBMC; actives raise or lower the signal. The procedure, abridged:
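Measured by ELISA: VCAM-1 in LPS-activated HUVEC/PBMC co-cultures 24 h after treatment. Values reflect bidirectional fitting with DMSO as baseline.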

Read-out in the next assay: CD38, CD38 (gene 952)
The assay is described as follows: BSK_SAg_CD38: BioMAP Diversity Plus: SAg Assay for CD38 Biomarker Activity (AID 2283087). As to conditions: primary human HUVEC with PBMC; actives raise or lower the signal. The procedure, abridged:
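Measures CD38 on a human endothelial/PBMC co-culture driven by SEB and TSST-1, 24 h after compound exposure, using ELISA with fluorescence detection; DMSO defines baseline for bidirectional curve fitting.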

Read-out in assay [17]: CD40, CD40 (gene 958)
The assay is described as follows: BSK_SAg_CD40: BioMAP Diversity Plus: SAg Assay for CD40 Biomarker Activity (AID 2283088). As to conditions: primary human HUVEC with PBMC; actives raise or lower the signal. The procedure, abridged: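 Fluorescence ELISA read-out of CD40 from umbilical vein endothelium plus peripheral blood mononuclear cells, sampled 24 h after dosing. Values come from bidirectional curve fitting with DMSO as baseline.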

Read-out in a further assay: CD69, CD69 (gene 969)
Put plainly: BSK_SAg_CD69: BioMAP Diversity Plus: SAg Assay for CD69 Biomarker Activity (AID 2283089). As to conditions: primary human HUVEC with PBMC; actives raise or lower the signal. Put shortly: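 HUVEC co-cultured with PBMC were dosed with chemical, and CD69 was measured by ELISA with fluorescence read-out 24 h later. Bidirectional curve fitting used DMSO as negative control and activity baseline.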

Read-out in assay [18]: E-selectin (Homo sapiens) (UniProt P16581)
Put plainly: BSK_LPS_Eselectin: BioMAP Diversity Plus: LPS Assay for Eselectin Biomarker Activity (AID 2283077). As to conditions: primary human HUVEC with PBMC; actives raise or lower the signal. The procedure, abridged:
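Signal of E-selectin, detected by ELISA, served as the endpoint; cells were umbilical vein endothelium with PBMC, read 24 h after treatment. DMSO defined baseline, and both increases and decreases were fitted.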

Tumor necrosis factor (Homo sapiens), sequence (P01375 whole entry, looked up): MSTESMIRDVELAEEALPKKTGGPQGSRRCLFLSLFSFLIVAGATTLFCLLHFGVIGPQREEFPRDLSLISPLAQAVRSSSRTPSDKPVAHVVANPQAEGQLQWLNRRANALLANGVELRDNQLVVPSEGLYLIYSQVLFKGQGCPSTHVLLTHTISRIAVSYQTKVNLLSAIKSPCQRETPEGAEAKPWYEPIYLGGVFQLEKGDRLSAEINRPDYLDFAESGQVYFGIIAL
E-selectin (Homo sapiens), sequence (P16581 whole entry, looked up): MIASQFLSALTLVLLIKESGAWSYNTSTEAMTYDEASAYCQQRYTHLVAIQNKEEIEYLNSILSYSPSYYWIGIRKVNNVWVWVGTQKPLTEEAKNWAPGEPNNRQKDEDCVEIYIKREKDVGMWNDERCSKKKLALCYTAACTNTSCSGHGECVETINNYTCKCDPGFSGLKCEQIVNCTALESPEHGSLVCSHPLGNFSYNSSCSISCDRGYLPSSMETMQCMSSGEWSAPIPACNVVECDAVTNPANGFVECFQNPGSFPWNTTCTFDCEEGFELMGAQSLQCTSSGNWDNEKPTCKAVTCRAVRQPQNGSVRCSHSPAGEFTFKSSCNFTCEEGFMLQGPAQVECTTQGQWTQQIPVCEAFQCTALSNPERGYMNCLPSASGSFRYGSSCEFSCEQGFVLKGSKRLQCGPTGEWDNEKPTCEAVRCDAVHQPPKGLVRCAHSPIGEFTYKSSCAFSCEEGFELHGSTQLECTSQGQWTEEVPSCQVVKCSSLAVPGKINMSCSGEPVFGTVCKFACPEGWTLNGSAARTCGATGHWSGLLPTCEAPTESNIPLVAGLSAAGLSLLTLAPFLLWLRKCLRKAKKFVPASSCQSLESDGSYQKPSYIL

As for `CCOP(=S)(OCC)SCn1nnc2ccccc2c1=O`, the outcome in assay [1], in [2], in assay [3], in assay [4], in assay [5] and in assay [6] was inactive. In addition, the outcome in the assay with CD40, CD40 (gene 958) [7] is “inactive”; in [8] it was “inactive”; in assay [9], “inactive”; in [10], “inactive”; in assay [11], “inactive”; in [12], “inactive”. Besides, the outcome in [14] was “inactive”; in assay [15], “inactive”; in assay [16], “inactive”; in the assay with CD38, CD38 (gene 952), “inactive”; with CD40, CD40 (gene 958) [17], “inactive”; with CD69, CD69 (gene 969), “inactive”. In [13], the AC50 (usually the concentration giving half of the maximal activity seen) was 20 µM (active).

As to `CCC1(c2ccccc2)C(=O)N=C(O)NC1=O` (stereo unspecified), the result in assay [1], in assay [2], in [3], in [4], in assay [5] and in [6] was inactive. Also, the outcome is “inactive” with CD40, CD40 (gene 958) [7]; “inactive” in assay [8]; “inactive” in assay [9]; “inactive” in assay [10]; “inactive” in [11]; “inactive” in assay [12]. Also, the outcome in assay [13] was “inactive”; in assay [14], “inactive”; in [15], “inactive”; in assay [16], “inactive”; in the assay with CD38, CD38 (gene 952), “inactive”; in the assay with CD40, CD40 (gene 958) [17] it was “inactive”. For the same molecule, in the assay with CD69, CD69 (gene 969), the result was inactive.

For the molecule `CCC(C)(C)c1ccc(O)cc1`, the outcome in [1], in assay [2], in assay [3], in assay [4], in assay [5] and in assay [6] was inactive. Also, the outcome in the assay with CD40, CD40 (gene 958) [7] is “inactive”; in assay [18], “inactive”; in [8], “inactive”; in [9], “inactive”; in assay [10], “inactive”; in assay [11], “inactive”. For the same molecule, the outcome in assay [12] was “inactive”; in assay [14], “inactive”; in [16] it was “inactive”; in the assay with CD38, CD38 (gene 952) it was “inactive”; in the assay with CD40, CD40 (gene 958) [17], “inactive”; with CD69, CD69 (gene 969), “inactive”.
